# Assay results as given in PubChem BioAssay AID1851 (National Center for Advancing Translational Sciences (NCATS), 2009).
# Several values for one entry are separate records, joined by “and”; a condition that tells them apart may be missing. Identical values can stand only once. The whole screen tested about 16,000 compounds, of which about 5,700 (36%) were called active. About 24% were inconclusive and are not listed. Calls follow the shape of the dose curve; as a rule, active = well fitted curve in the direction sought with a large enough effect; inconclusive = small, poorly fitted or top-dose-only effect, or effect the other way; inactive = no such curve, though single readings can be large or run the other way. Some of the results follow.
# Molecular target: Cytochrome P450 1A2 (Homo sapiens) (UniProt P05177)
# Experiment: Cytochrome panel assay with activity outcomes
# Settings: recombinant CYP, pro-luciferin dealkylation, luminescence, p450-cyp1a2; series mostly up to 57.1 µM; activity, negative = inhibition: at the top concentration
# Description: The P450 gene superfamily is involved in the metabolism and clearance of xenobiotics. This assay used various human CYP P450 isozymes to measure the dealkylation of various pro-luciferin substrates to luciferin. The luciferin is then measured by luminescence after the addition of a luciferase detection reagent. Pro-luciferin substrate concentration in the assay was equal to its KM for its CYP P450 isozyme. Inhibitors and some substrates limit the production of luciferin, and decrease measured luminescence.
# NCGC Assay Protocol Summary:
# 1, Reagent, 2 uL, Isozyme and Pro-Luciferin
# 2, Library compounds, 23 nl, 40 uM to 0.24 nM dilution series
# 3, Controls, 23 nl, Isozyme specific inhibitor
# 4, Reagent, 2 uL, NADPH regeneration solution
# 5, Incubation time, 60 min, Isozyme specific temperature
# 6, Reagent, 4ul, Detection reagent
# 7, Incubation time, 20 min, Isozyme specific temperature
# 8, Detection, 1 sec, ViewLux luminescent read
# The luciferase-based P450-GloTM Screening Systems were obtained from Promega (Madison, WI) for CYP 1A2 (V9770), CYP 2C9 (V9790), CYP2 C19 (V9880), CYP 2D6 (V9890), and CYP 3A4 Luciferin-PPXE (V9910) and were adapted for 1,536-well microplates and an automated protocol. The control compounds furafylline for 1A2 (F124), sulfaphenazole for CYP 2C9 (S0758), ketoconazole for CYP 2C19 (K1003), quinidine for 2D6 (Q3625), and ketoconazole for 3A4 (K1003) were purchased from Sigma Aldrich (St. Louis, MO). Recombinant P450 enzymes were obtained from baculovirus constructs expressed in insect cells (BD/Gentest).
# Medium-binding white solid Kalypsys plates used. Mixtures kept on ice. 1A2: 10 nM 1A2, 100 uM Luc-ME, 100 mM KPO4; 2C9: 10 nM 2C9, 100 uM Luc-H, 25 mM KPO4; 2C19: 5 nM 2C19, 10 uM Luc-H EGE, 50 mM KPO4; 2D6: 5 nM 2D6, 30 uM Luc-ME EGE, 100 mM KPO4; 3A4: 10 nM, 25 uM Luc-PPXE. All amounts are reflected in their final concentration, working concentration is 2x.
# NADPH regeneration solution: 1.3 mM NADP+, 3.3 mM glucose-6-phosphate, 3.3 mM MgCl2, 0.4 U/mL glucose-6-phosphate dehydrogenase for all isozymes, 200 mM KPO4 for 3A4. Mixture prepared at RT but kept on ice during automated run.
# RT incubation in auxilliary plate hotel for 1A2, 2D6, and 3A4; 37C for 2C9 and 2C19.
# Keywords: P450, CYP1A2, CYP2C19, CYP2C9, CYP2D6, CYP3A4, Luciferase, MLSMR, MLSCN, NIH Roadmap, qHTS, NCGC
# % is scaled to controls: 0 for no effect and ±100 for the full control effect.
# Sequence of Cytochrome P450 1A2 (Homo sapiens) (P05177 whole entry, looked up): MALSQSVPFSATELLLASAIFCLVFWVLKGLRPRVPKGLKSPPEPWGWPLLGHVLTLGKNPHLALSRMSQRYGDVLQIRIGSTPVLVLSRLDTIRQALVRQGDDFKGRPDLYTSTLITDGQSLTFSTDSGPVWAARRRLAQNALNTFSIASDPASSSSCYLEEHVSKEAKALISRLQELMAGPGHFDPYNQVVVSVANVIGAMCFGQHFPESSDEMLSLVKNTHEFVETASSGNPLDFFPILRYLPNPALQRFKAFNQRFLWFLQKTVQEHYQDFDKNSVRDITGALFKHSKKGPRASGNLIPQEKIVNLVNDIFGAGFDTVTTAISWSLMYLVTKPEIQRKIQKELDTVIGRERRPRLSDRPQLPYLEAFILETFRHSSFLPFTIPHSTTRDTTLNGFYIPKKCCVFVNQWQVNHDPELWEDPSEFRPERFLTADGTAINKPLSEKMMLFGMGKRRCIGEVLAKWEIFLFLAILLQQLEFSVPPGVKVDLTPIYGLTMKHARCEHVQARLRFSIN
Structure (SMILES),"activity, negative = inhibition",AC50
O=C(OCC#CCSc1nnc(-c2cccc3ccccc23)o1)c1ccco1,,0.398 µM (active)
CCOc1ccc(C2=Nn3c(nnc3-c3ccco3)SC2)cc1,,2 µM (active)
CCOc1cc(/C=N/n2cnnc2)c(Br)cc1O,,10 µM (active)
CN(C)CCSCCO,-14.3% [at 2.29 µM] (inactive),
Cc1noc(COc2ccc(OCc3nc(C)no3)cc2)n1,0.769% (inactive),
c1ccc(Nc2ncnc3ccc(-c4cccnc4)cc23)cc1,,0.0794 µM (active)
c1cc(NC2CC2)nc(-c2ccoc2)n1,,0.251 µM (active)
CC(=O)Nc1ccc(N2CCCCC2)cc1,,14.1 µM (active)
COC(=O)C1=C(N)Oc2cc(C)n(CC3CCCO3)c(=O)c2C1c1ccccc1OC (stereo unspecified),,inactive
CCOC(=O)CCN1C(=O)[C@H]2[C@H]3[C@H](O)[C@H](O)C/C(=N/OC/C=C(\C)CCC=C(C)C)[C@@H]3CC[C@@H]2C1=O,-2.33% [at 11.4 µM] (inactive),
COc1ccc(OC)c(NC(=O)[C@H]2CC=CC[C@H]2C(=O)O)c1,-20.7% (inactive),
COc1ncnc(NS(=O)(=O)c2ccc(N)cc2)c1OC,,inactive
C[C@H]1CC[C@H]2C(=O)N3[C@H](c4ccc(Br)cc4)[C@@H](C)CC[C@H]3C(=O)N2[C@@H]1c1ccc(Br)cc1,-10.6% [at 11.4 µM] (inactive),
COc1cc(-c2ccc(N=Nc3ccc4c(S(=O)(=O)O)cc(S(=O)(=O)O)c(N)c4c3O)c(OC)c2)ccc1N=Nc1ccc2c(S(=O)(=O)O)cc(S(=O)(=O)O)c(N)c2c1O,,12.6 µM (active)
CC(C)C[C@H]1C(=O)N2CCC[C@@H]2[C@]2(O)O[C@](NC(=O)[C@H]3C=C4c5cccc6[nH]c(Br)c(c56)C[C@H]4N(C)C3)(C(C)C)C(=O)N12,-20.7% [at 25.6 µM] (inactive),
COc1ccc(NC(=O)N2CC3(CCN(S(=O)(=O)c4ccccc4)CC3)C2)cc1,-22.4% (inactive),
O=C(CN1CCCC1)N/N=C/c1ccc(-c2cccc(Cl)c2)o1,,8.91 µM (active)
CCOC(=O)C1CCN(C(=O)C2CCN(c3nc4ccc(OC)cc4s3)CC2)CC1,-20.4% (inactive),
N#C/C(=C\Nc1ccccn1)C(=O)C1CC1,,1.26 µM (active)
CCC[C@@H]1C[C@@]1(CCC)C(NC(=O)c1ccccc1)c1cccc(Cl)c1 (stereo partly specified),-9.7% (inactive),
CNc1ncc(C(=O)c2ccccc2)s1,,4.47 µM (active)
COc1cccc(Cn2c(=O)c(-c3cc(F)cc(F)c3)nc3cnc(N4CCN(C)CC4)nc32)c1,-16.9% (inactive),
Cc1nnc(N(C)C(=O)c2ccccn2)s1,-21.3% (inactive),

Structure (SMILES),"activity, negative = inhibition",AC50
COc1ccc(C(=O)N2CCC[C@@]3(CCN(Cc4cc(C(F)(F)F)cc(C(F)(F)F)c4)C3)C2)cc1,2.06% (inactive),
CNC(=O)c1sc(-c2cccnc2)nc1C,,14.1 µM (active)
Nc1nc(-c2cccc([N+](=O)[O-])c2)cc(-c2cc(-c3cccc([N+](=O)[O-])c3)nc(N)n2)n1,0.313% [at 2.29 µM] (inactive),
Cc1cccc(CNc2ncnc3ccc(-c4c(C)noc4C)cc23)c1,,5.01 µM (active)
CC1(CC(=O)O)O[C@H]2CCCCC[C@H]2O1 (stereo partly drawn) (tested in a mixture with another compound),-0.0273% [at 11.4 µM] (inactive),
CCOc1cc(CNCCc2ccc(S(N)(=O)=O)cc2)ccc1OCc1ccc(Cl)cc1,-17% (inactive),
CCOC(=O)c1sc(NC(C)=O)nc1-c1ccccc1,,2.82 µM (active)
CN(C)/C(CN1CCN(C=O)CC1)=C1\N=C(c2ccccc2)OC1=O,,14.1 µM (active)
Cc1ccc(S(=O)(=O)NCc2ccccc2)cc1,,0.501 µM (active)
O=C(O)c1nnsc1COCc1ccccc1,-12.2% [at 11.4 µM] (inactive),
CC(C)[C@@H](OCc1ccccc1)[C@H](C)/C=N\OC[C@@H](O)[C@@H]1O[C@@H]2OC(C)(C)O[C@@H]2[C@H]1O,-0.825% [at 11.4 µM] (inactive),
CN(C)c1ncc2nc(-c3ccc(F)cc3)c(=O)n(C3CC3)c2n1,,1.58 µM (active)
Cc1nc2ccccn2c1/C(O)=C1\C(=O)C(=O)N(CCCn2ccnc2)C1c1ccncc1 (stereo unspecified),-11.6% (inactive),
COc1ccc(O[C@H]2C=C[C@@H](c3ccccc3)O[C@H]2CO/N=C2/c3cc(OC)ccc3O[C@@H](c3cccc(OC)c3)[C@H]2O)cc1,1.3% [at 11.4 µM] (inactive),
Cc1nc2c(O)cccc2c(=O)[nH]1,,15.8 µM (active)
CC1Cc2ccccc2N1C(=O)CN1C(=O)COc2ccccc21 (stereo unspecified),-14.8% (inactive),
N#C/C(=C\c1cc([N+](=O)[O-])c(N2CCCCC2)cc1N1CCCCC1)c1nn(-c2ccccc2)c(N)c1C#N,-19.8% (inactive),
Cc1ccc(C)c(-c2cc(C(=O)Nc3nccs3)c3ccccc3n2)c1,,0.891 µM (active)
O=C(NC1(C(F)(F)F)NC(=O)N(Cc2cccnc2)C1=O)c1ccccc1 (stereo unspecified),,6.31 µM (active)
COc1cc(CNn2nnnc2N)ccc1OCc1c(Cl)cccc1Cl,,7.08 µM (active)
CCOC(=O)c1cc2c(=O)n3ccccc3nc2n(CCCOC)c1=NC(C)=O,,12.6 µM (active)
C=CCn1c(Cc2ccc(OC)cc2)nnc1SCC(=O)c1cccc([N+](=O)[O-])c1,-28.6% (inactive),
O=C1CC(=O)N(CCc2ccc(F)cc2)C(=O)N1,,inactive

Structure (SMILES),"activity, negative = inhibition",AC50
Fc1ccc(C2=Nn3c(Cc4ccccc4F)nnc3SC2)cc1,,0.355 µM (active)
Cc1cc(C)n(-c2nc(NCC(C)O)c3c4c(sc3n2)COC(C)(C)C4)n1 (stereo unspecified),,8.91 µM (active)
CCN(CC)c1nc2ccccc2[nH]1,,15.8 µM (active)
COc1ccc(C(=O)NNC(=S)NC(=O)c2ccco2)cc1,-16.2% (inactive),
COc1ccc(COC(=O)N/N=C2/C[C@@H](O)[C@@H](O)[C@@H]3[C@@H]4C(=O)N(c5cccc(Oc6ccccc6)c5)C(=O)[C@H]4CC[C@@H]23)cc1,-36.2% [at 11.4 µM] (inactive),
Cc1c(-n2cc(C(=O)c3cc(Cl)ccc3O)cc(C#N)c2=O)c(=O)n(-c2ccccc2)n1C,-29.7% (inactive),
CN1CCCN([C@@H](c2ccccc2)c2ccc(Cl)cc2)CC1,,inactive
C=CCSc1nc2ccccc2n1C(=O)/C=C/c1cc(OC)c(OC)c(OC)c1,,7.08 µM (active)
CO[C@@H]1/C=C\CC(=O)N[C@@H](C)C(=O)OC[C@@H](OC)[C@H](C)/C=C\CC(=O)OC[C@H]1C,-4.89% [at 11.4 µM] (inactive),
COc1ccc(Cc2nnc(NC(=O)c3ccc(Cl)c([N+](=O)[O-])c3)s2)cc1,9.74% (inactive),
NCCNC(=O)c1ccc(Cl)cc1,,12.6 µM (active) and 10 µM (active)
COC(=O)C1CCN(c2cc(=O)n(C3CCCCC3)c(=O)[nH]2)CC1,-5.49% (inactive),
c1cc(CNCCN2CCNCC2)ccn1,-16% [at 11.4 µM] (inactive),
CCCNC(=S)Nc1ccc(Br)cc1,,7.08 µM (active)
O=C(O)CCC(=O)N1CCc2cc(S(=O)(=O)N3CCCCC3)ccc21,-10.2% (inactive),
N#Cc1c(NC(=O)CCN2C(=O)c3ccccc3C2=O)oc(-c2ccccc2)c1-c1ccccc1,,2.24 µM (active)
COc1ccc(N=C2S/C(=C\c3ccc(C)s3)C(=O)N2CC(C)C)cc1,-5.67% (inactive),
Cc1ccc(NC(=O)C(=O)NCc2ccc(/C=C(/C#N)C(=O)NCc3cccnc3)o2)cc1,-13.3% (inactive),
CN(C)CCN(Cc1cccs1)c1ccccn1,-19.1% (inactive),
Clc1ccccc1-c1cc(NCc2cccnc2)ncn1,,3.16 µM (active)
COc1ccc(-n2c(=O)c(-c3cccs3)nc3cnc(N4CCNCC4)nc32)cc1,,5.01 µM (active)
COc1ccc(CNc2ccnc(-c3ccc(N(C)C)cc3)n2)c(OC)c1,,3.16 µM (active)
O=C(NCC1CCCO1)c1ccc(CS(=O)(=O)Cc2ccc(F)cc2)o1 (stereo unspecified),-11.4% (inactive),

Structure (SMILES),"activity, negative = inhibition",AC50
CCC(=O)NC(Nc1sc2c(c1C(=O)OC)CCCC2)(C(F)(F)F)C(F)(F)F,-5.11% (inactive),
O=C(CCN1C(=O)/C(=C/c2cccc(Br)c2)SC1=S)NNC(=O)c1cccnc1,-14.4% (inactive),
O=C(CSc1nc2ccccc2s1)N1c2ccccc2Sc2ccccc21,,0.708 µM (active)
COc1ccc(CNC(=O)C2CSC(=O)C2)cc1 (stereo unspecified),-0.484% (inactive),
CCOC(=O)C[n+]1c(C)sc2ccc(OC)cc21,,14.1 µM (active)
CC(C)=CCC/C(C)=C/CO/N=C1/C[C@@H](O)[C@@H](O)[C@@H]2[C@@H]3C(=O)N(C4CCCCC4)C(=O)[C@H]3CC[C@@H]12,-3% [at 11.4 µM] (inactive),
CC(C)c1ccc(O)c(NC(=O)c2ncn[nH]2)c1,,15.8 µM (active)
Cc1ccc(C)c(NC(=O)C2(C)CC3c4ccccc4C2c2ccccc23)c1 (stereo unspecified),-20.1% (inactive),
CCc1cc2c(nc1CC)CCN(CC/C(C)=N/O[C@@H](C)CN1CCCc3nc(C)c(C)cc31)C2,5.54% [at 11.4 µM] (inactive),
O=C(CSc1nnc2c(n1)[nH]c1ccc(F)cc12)OCc1ccccc1,,0.501 µM (active)
Nc1nc(N)c(CCCCc2ccccc2)c(N)n1,-0.16% [at 2.29 µM] (inactive),
COC(=O)CCC(=O)NNC(=O)CCCOc1ccc(Cl)cc1Cl,,12.6 µM (active)
CCNc1nc(Sc2ccc(C)cc2)cc(C(F)(F)F)n1,,3.16 µM (active)
C/C(CCN1CCCCc2nc(C)c(C)cc21)=N\OC[C@@H](O)COCc1ccco1,-9.9% [at 11.4 µM] (inactive),
O=C(NCCc1ccccc1)C(=O)NCC1(c2ccccc2)CCCC1,6.35% (inactive),
COc1ccc(Oc2ncc3nc(-c4cn(C)c5ccccc45)c(=O)n(C)c3n2)cc1,-15.1% (inactive),
Nc1cc(C(=O)O)[nH]c(=O)n1,-6.95% [at 11.4 µM] (inactive),
COc1ccc(C(=O)N2CCC3(CC2)CCN(c2ncccn2)CC3)cc1,-11.8% (inactive),
COC(=O)C1=C(NC(=O)c2cccc(OC)c2)CCS1,,3.16 µM (active)
CN(C)[C@H]1C(=O)C(C(=O)NCN2CCCC2)=C(O)[C@]2(O)C(=O)C3=C(O)c4c(O)cccc4[C@@](C)(O)[C@H]3C[C@@H]12,-13.9% [at 25.6 µM] (inactive),
CCOC(=O)c1cncc(C(=O)O)c1,-1.87% (inactive),
O=c1c(-c2ccccc2)nc2cncnc2n1-c1ccccc1,,5.01 µM (active)
